# Values joined by “and” are separate entries in the source; they are usually repeats but may differ in a detail not shown here. Identical values can stand only once. The panel holds about 83,000 compounds, 20% with a hit somewhere; the sample as a whole holds those more often.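 Percent growth is the endpoint: 0 to 100 indicates growth inhibition (40 means 60% inhibition), 0 means no net growth, and negative values indicate cell death.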 Active and inactive are the calls of the source. Rule for the calls: active = growth percent below 10; inactive = the rest.
# System: MDA-MB-468 breast
# Assay: NCI-60 one-dose screen, 48 h (100 = growth as untreated, 0 = no growth, -100 = all killed)
# Conditions: 10 µM unless noted
row,Compound,growth
1,CSc1nc(NCCO)c(C#N)c(-c2cccc([N+](=O)[O-])c2)n1,105% (inactive)
2,CN(C)c1ccc(N=C2C=CC(=O)C=C2)cc1,12.5% (inactive)
3,COc1ccc(-c2nc(NC(=O)CS(=O)(=O)c3ccc(F)cc3)sc2C)cc1,32% (inactive)
4,CC1(C)C2CC=C(/C=N/NC(=O)C3CCC(=O)N3)C1C2 (stereo not given),114% (inactive)
5,O=c1[nH]c2c(ccc3cnccc32)c2c1CCC2,-60.5% (active)
6,CCCCNC(=O)NS(=O)(=O)c1ccc(N2N=C(c3ccc(C)cc3C)CC2c2ccc(OC)cc2)cc1 (stereo not given),65.1% (inactive)
7,COc1ccc(/C=C/C(=O)c2c(C)nc3ccccc3c2/C=C/c2ccccc2)c(OC)c1,87% (inactive)
8,CC(C)(C)c1nn(-c2ccccc2)c2c1C(=O)CSC(c1ccccc1Cl)N2 (stereo not given),19.8% (inactive)
9,O=c1[nH]c2c3ccncc3cc(-c3cccc(Cl)c3)c2c2cnccc12,42.1% (inactive)
10,CN1CCCCC1CCN1c2ccccc2Sc2ccc(Cl)cc21 (stereo not given),30.2% (inactive)
11,C=C1C(=O)O[C@H]2[C@H]1CC/C(COC(=O)NCCc1c[nH]c3ccccc13)=C\CC[C@@]1(C)O[C@@H]21,-6.71% (active)
12,CCCC#CCN(CC)CC,99.1% (inactive)
13,COc1ccc2nc(Cl)c(Cn3nnc(Cc4ccccc4)n3)cc2c1,29.9% (inactive)
14,CC(=O)c1cccc(N(C)S(=O)(=O)c2ccc(C)cc2)c1,111% (inactive)
15,O=C1CSc2ccccc2N1,112% (inactive)
16,Nc1nc(C(=O)N/N=C/c2ccc(N3CCOCC3)cc2)nn1-c1ccc(S(N)(=O)=O)cc1,105% (inactive)
17,O=C1c2cc3c(cc2-c2c1c1cc(Cl)c(Cl)cc1c(=O)n2C[C@H](O)CO)OCO3,-54.1% (active)
18,CCCCCCNC(=O)Nc1ccc2cc3ccc(NC(=O)NCCCCCC)cc3nc2c1,18.6% (inactive)
19,CCN1CCN(CCNc2nccc(-c3c(-c4cccc(O)c4)nc4sccn34)n2)S1(=O)=O,86.7% (inactive) and 81.1% (inactive)
20,Cc1ccc2cc3c(NC(=O)c4cccnc4)nn(C)c3nc2c1,80.3% (inactive)

row,Compound,growth
1,C=C1C(=O)O[C@H]2[C@H]1CC/C(COC(=O)NCCc1c[nH]c3ccc(Cl)cc13)=C\CC[C@@]1(C)O[C@@H]21,-59% (active)
2,O=C1C=C(SCCO)C(=O)c2ccccc21,-42.6% (active)
3,O=S(=O)(NCCCNc1nccc(-c2[nH]c(-c3ccccc3)nc2-c2ccc(F)c(O)c2)n1)c1ccccc1,88.3% (inactive)
4,N#C/C(=C\c1ccc(-c2ccc(F)cc2)o1)c1nc(-c2ccco2)cs1,-47.2% (active)
5,CC(C)CC(=O)Nc1n[nH]c2c1CN(C(=O)C1CCN(C)CC1)C2(C)C,-44.3% (active)
6,COc1ccc(-c2nc(-c3ccccc3)c(-c3ccccc3)[nH]2)cc1OC1CCCC1,40.4% (inactive)
7,CN(C)CCCOc1c2ccccc2nc2c1oc1ccc(Cl)cc12,-3.66% (active)
8,CS(=O)(=O)c1ccc(-c2cnn3ccc(-c4cccc(S(=O)(=O)C5CC5)c4)nc23)cc1,27.7% (inactive)
9,C/C(=C/CCC(C)[C@@H]1CC[C@]2(C)C3=C(CC[C@@]12C)[C@@]1(C)CCC(=O)C(C)(C)[C@@H]1CC3)C(=O)O (stereo not given in full),-60.4% (active)
10,CSc1nc2ncnc(SC)c2[nH]1,106% (inactive)
11,CN1CCN(C(=O)[C@]23CCC(C)(C)C[C@H]2C2=CC[C@@H]4[C@@]5(C)C/C(=C/c6ccncc6)C(=O)C(C)(C)[C@@H]5CC[C@@]4(C)[C@]2(C)CC3)CC1,44.6% (inactive)
12,O=C1C(Cl)=C(Cl)C(=O)c2c1nc1n2CCCC1,96.7% (inactive)
13,O=C1[C@H]2Cc3c([nH]c4ccccc34)[C@H](c3ccc(Cl)cc3)N2C(=O)CN1C1CCN(CC2CCCCC2)CC1,62.7% (inactive)
14,CCN(CC)c1ccc(CNc2ccnc3ccccc23)cc1,1.4% (active)
15,O=C(CSc1nc2ccc([N+](=O)[O-])cc2[nH]1)Nc1cccc(Cl)c1,-10.4% (active)
16,CN(C)c1ccc(/C=C/c2cc[n+](C)c(/C=C/c3ccc(N(C)C)cc3)c2)cc1,-12.7% (active)
17,CC(=O)Cc1ccccn1,120% (inactive)
18,COc1cc(C(C)n2cc(-c3ccccc3)nn2)ccc1OC1CCCC1 (stereo not given),5.07% (active)
19,NNc1ncccn1,102% (inactive)
20,CC(=O)N(O)c1ccc(/C=C/c2ccccc2)cc1,-63.5% (active)
